Drawing on PubChem BioAssay AID1846 (The Scripps Research Institute Molecular Screening Center, 2009), this text covers inhibition for 66 compounds.

A word on the inhibition: it is the relative decrease from the control value, in per cent.

“And” between values parts separate entries of the source, which are not always exact repeats. Equal values may be shown once. The whole screen tested about 2,300 compounds, of which about 1,500 (65%) were called active. Cut-off read from the data, not from the text of the source: active = inhibition above about 18%; inactive = the rest. So high a share suggests a set chosen from earlier hits. These entries were drawn from the full list. Where a structure was tested more than once in an assay, its records may differ in their call.

This assay deals with Heat shock protein HSP 90-alpha (Homo sapiens) (UniProt P07900). In words: inhibitors of HSP90 chaperone activity – cell lysate, luminescence, confirmation (AID 1846).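 Note: 0% = vehicle wells and 100% = reference inhibitor wells.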 As to conditions: rabbit reticulocyte lysate, luciferase refolding luminescence, 3 h; at 5.9 µM; stronger effect = higher value.
Turning to `O=C(Nc1ccc2c(c1)OCCO2)C1CCCN(c2ncccn2)C1` (stereo unspecified), the inhibition was 34.1% (active).

`Cc1nc2ccc(C(=O)O)cc2[nH]1`: the inhibition is 46.4% (active).

Turning to `Cc1ccsc1C(=O)OCC(=O)c1cc(C)n(CC2CCCO2)c1C` (stereo unspecified), the inhibition is 89.3% (active).

Turning to `CCOC(=O)c1nc(C)n(-c2ccc(Cl)cc2Cl)n1`, the inhibition was 0.2% (inactive).

As to `O=C(Nc1ccccc1)c1ccc2c(c1)OCCCO2`, the inhibition is 49.6% (active).

In the case of `O=C(O)c1ccc(N=NN2CCOCC2)cc1`, the inhibition was -8.5% (inactive).

On to `COc1ccc(/C=C/c2noc(-c3ccccc3OC(C)=O)n2)cc1`, for which the inhibition was 45.2% (active).

As for `Cc1ccc(-n2c(SCC(=O)Nc3ncc(Cl)cc3Cl)nc3ccccc32)cc1`, the inhibition was 14% (inactive).

For the compound `Clc1cccc(N=C2NN=C(c3ccc4c(c3)OCCO4)CS2)c1`, the inhibition is 41.5% (active).

As for `c1ccc(-c2noc(-c3cccs3)n2)nc1`, the inhibition was 43.7% (active).

In the case of `Cc1nc2cc(NC(=O)Nc3cccc(F)c3)ccc2n1C`, the inhibition was 40.5% (active).

On to `CN(C)c1ccc(-n2cccc2/C=N/n2cnnc2)cc1`, for which the inhibition is 45.9% (active).

Consider `CCCCOCCCNC(=O)c1ccccc1OCC`, for which the inhibition is -3.83% (inactive).

Regarding `COc1cccc2c(C)c(C(=O)O)[nH]c12`, the inhibition was 56.9% (active).

Regarding `O=c1oc(/C=C/c2ccccc2)nc2ccccc12`, the inhibition was 33% (active).

Consider `CN(CCO)c1ccc(/C=N/Nc2nncc3ccccc23)cc1`, for which the inhibition is 91.8% (active).

For the compound `Nc1ccc(-c2nnc(-c3ccccc3)o2)cc1`, the inhibition was 4.47% (inactive).

As for `CC(OC(=O)c1ccc2noc(-c3ccccc3)c2c1)C(N)=O` (stereo unspecified), the inhibition was 2.1% (inactive).

With `Cc1ccc(C(=O)COC(=O)c2cccc(N3C(=O)c4c(C)nc5ccccc5c4C3=O)c2)cc1C`, the inhibition is 4.83% (inactive).

With `CCOC(=O)C1=C(c2ccc(OC)cc2)C(=O)c2ccccc2C1=O`, the inhibition was 95.3% (active).

Consider `COc1cccc(/C=C/c2ccc3ccccc3n2)c1OC(C)=O`, for which the inhibition was 72.3% (active).

As for `CCCCC(=O)Nc1nc(C)c(-c2csc(Nc3ccc(Cl)cc3)n2)s1`, the inhibition is 7.3% (inactive).

Regarding `O=C(Cn1c[n+](CC(=O)c2ccc([N+](=O)[O-])cc2)cn1)c1ccc([N+](=O)[O-])cc1`, the inhibition was 3.57% (inactive) and 48.8% (active).

Regarding `COc1cc(SC)ccc1C(=O)Nc1nc(C)cs1`, the inhibition was 94% (active).

Take `CCOc1ccc(OCc2cccc(C(=O)N(CC)CC)c2)cc1`: the inhibition is 39.7% (active).

As to `CCOc1ccc(C2NC(=S)NC3=C2CCc2ccccc23)cc1` (stereo unspecified), the inhibition was 28.4% (active).

For `N#C/C=C\Oc1ccc(Cl)cc1N`, the inhibition is -1.37% (inactive).

With `Cc1ccc2nc(/C(C#N)=C\c3ccc(OC(=O)c4cccs4)cc3)[nH]c2c1`, the inhibition is -11% (inactive).

With `Cc1cccc(C(=O)OC(C)CN2CCN(C)CC2)c1` (stereo unspecified), the inhibition was 19.1% (active).

Regarding `Cc1cccc(NC(=O)/C=C/c2ccc3c(c2)OCO3)n1`, the inhibition was 40.6% (active).

For the compound `C/C(=N\NC(=S)NC1CCCCC1)c1ccc(C)o1`, the inhibition is 3.2% (inactive).

As for `C=CCN1CCN(C(=O)CCCc2ccccc2)CC1`, the inhibition is 52.5% (active).

On to `COCc1cc(=O)[nH]c2cc(NC(=O)C(F)(F)F)c(C)cc12`, for which the inhibition was -8.2% (inactive).

As to `COc1ccc(CNC(=O)/C(C#N)=C/c2cccc(OC)c2OC)cc1`, the inhibition was 18.9% (active).

With `CC(C)c1nc2ccc(C(=O)O)cc2[nH]1`, the inhibition was 55.6% (active).

Regarding `O=C(CSC(=S)N1CCOCC1)c1ccccc1`, the inhibition is 57.6% (active).

In the case of `Clc1ccc(-c2cc(-c3ccccn3)on2)c(Cl)c1`, the inhibition is 84.9% (active).

Turning to `c1c2c(cc3sc(N4CCCCC4)nc13)OCCO2`, the inhibition is 81.9% (active).

On to `COc1ccc(C(=O)Nc2ccccc2C(=O)N/N=C/c2ccc(O)c(OC)c2)cc1`, for which the inhibition was 98.7% (active).

In the case of `CN(c1ccc2nc3ccccc3c(=O)n2n1)C1CCCCC1`, the inhibition was 90.9% (active).

On to `c1ccc(-c2ccc3c(c2)NC(C2Nc4cc(-c5ccccc5)ccc4O2)O3)cc1` (stereo unspecified), for which the inhibition was 8.8% (inactive).

On to `COc1cc(C(=O)NN(CCC#N)C2=NS(=O)(=O)c3ccccc32)cc(OC)c1OC`, for which the inhibition is -4.73% (inactive).

In the case of `CCCCCc1ccc(-c2ccc(C(=O)O)cc2)nc1`, the inhibition was 72.4% (active).

`Cc1csc(SCC(=O)Nc2sccc2C#N)n1`: the inhibition is 42.4% (active).

As for `CSCCC(C(=O)NC1=NCCS1)N1C(=O)c2ccccc2C1=O` (stereo unspecified), the inhibition is -7.1% (inactive).

On to `Cc1ccc(C(=O)O/N=C(\N)c2ccccn2)cc1Cl`, for which the inhibition was 29.5% (active).

In the case of `O=C(Nc1ccccc1C(=O)O)c1ccc(N2C(=O)C3CC=CCC3C2=O)cc1` (stereo unspecified), the inhibition was 25.4% (active).

For the compound `Cc1cnc(NC(=O)c2ccccn2)s1`, the inhibition was 39.7% (active).

Take `COc1ccc(-n2nnnc2-c2nc3ccccc3s2)cc1`: the inhibition was 51.8% (active).

On to `CCOc1c(Br)cc(/C=C2\C(=O)N(CCC#N)N=C2C)cc1OC`, for which the inhibition is -11.9% (inactive).

Regarding `CC(C)Nc1ccc(-n2nc3ccccc3[n+]2[O-])cc1`, the inhibition is 51.6% (active).

For `COc1ccc(-c2cn3ccc(C)cc3n2)cc1`, the inhibition is 83.5% (active).

Turning to `CCCOc1ccc(C(=O)NCCc2ccccc2)cc1`, the inhibition was 49.2% (active).

On to `Cc1sc2nc(CSCC(=O)Nc3c(Cl)cccc3Cl)[nH]c(=O)c2c1C`, for which the inhibition was -4.2% (inactive).

Turning to `Oc1c(C=Nc2cccc3nsnc23)ccc2ccccc12`, the inhibition was 6.47% (inactive).

For `CCCCNC(=O)Nc1c(C)cc(SC#N)cc1C`, the inhibition was 4.17% (inactive).

`Cc1ccc(-c2cn3cc(C)ccc3n2)cc1`: the inhibition is 90.3% (active).

`Cc1cc(C(=O)COC(=O)C2CC2)c(C)n1-c1ccc(F)cc1`: the inhibition is 87.3% (active).

Regarding `Cc1ccc(Nc2nc(-c3ccc(O)cc3O)cs2)nc1`, the inhibition is 0.63% (inactive).

Regarding `O=C(CN1C(=O)c2ccccc2S1(=O)=O)N1CCc2ccccc21`, the inhibition was 46.1% (active).

For the compound `COC(=O)c1sc(NC(=O)c2csc3c2CCCC3)nc1C`, the inhibition is 12.5% (inactive).

In the case of `O=C(Nc1cccnc1)c1noc2c1CCCCC2`, the inhibition is 48% (active).

In the case of `CCS(=O)(=O)c1cc([N+](=O)[O-])c(Sc2ccccc2N)s1`, the inhibition was 56% (active).

Consider `COC(=O)C1[C@H]2SC(C)(C)C(C(=O)OC)N2C(=O)N1Cc1nc2ccccc2s1` (stereo partly specified), for which the inhibition was -5.33% (inactive).

For `CCOc1ccc(-c2nnc(-c3ccco3)o2)cc1`, the inhibition is 60.3% (active).

Turning to `CCN(CCCNC(=O)c1ccc2c(c1)NC(=O)CN2C)c1cccc(C)c1`, the inhibition is 14.4% (inactive).
